High-throughput results (PubChem)
DT40 TDP1 CPT: DT40-hTDP1 cell growth loss with CPT; chicken DT40 Tdp1-/-;hTDP1 cells + 20 nM CPT, ATP luminescence, 48 h; Potency, µM (doses to about 46.2 µM), for inactives: at the top dose activity change, negative = growth inhibition, actives largely listed as inhibitors; hit rate 12% among 420,000; further: nearly all actives have a fitted effect of over 55% in size
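Chicken DT40 Tdp1-/- cells complemented with human TDP1, 400 cells/well, exposed to compounds plus 20 nM camptothecin for at least 48 h at 37 C; viability read as ATP content by CellTiter-Glo luminescence.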
RORgamma inh: blocks mouse ROR gamma transcriptional activity; Potency, µM (top dose mostly 53.6 µM), inactives show at the highest dose activity change, negative = inhibition, actives largely listed as inhibitors; AID 2551; Drosophila S2 Gal4-RORgamma UAS-luciferase reporter, 20 h; hit rate 5.4% among 310,000; P51450; further: nearly all actives have a fitted effect of over 60% in size
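Using a luciferase readout, inhibitors were identified by reduced reporter activity in Drosophila cells coexpressing a copper-inducible Gal4–ROR gamma fusion and UAS-driven Photinus luciferase, incubated 20 hr after 700 uM copper sulfate.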
TDP1 cell noCPT: qHTS for Inhibitors of human tyrosyl-DNA phosphodiesterase 1 (TDP1): qHTS in cells in absence of CPT; Potency, µM (doses to about 46.2 µM), inactives show at the highest dose activity change, negative = growth inhibition, actives largely listed as inhibitors; DT40 Tdp1-/- hTDP1 cells, no CPT, ATP luminescence, 48 h; hit rate 15% among 420,000; further: nearly all actives have a fitted effect of over 55% in size
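Readout: luminescence from CellTiter-Glo after 30 min in the dark at RT. Cells: DT40 Tdp1-/- with stable hTDP1, 400/well. Exposure: compounds alone, ≥48 hr, 37 °C.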
12-LOX inh: ALOX12 (human) lipoxygenase inhibition; hit rate 1.1% among 580,000; purified 12hLO, xylenol orange hydroperoxide absorbance; Potency, µM (highest dose often 108 µM), without a hit: at the highest dose activity change, negative = inhibition, most hits filed as inhibitors; P18054
Target sequence (P18054 whole entry, looked up): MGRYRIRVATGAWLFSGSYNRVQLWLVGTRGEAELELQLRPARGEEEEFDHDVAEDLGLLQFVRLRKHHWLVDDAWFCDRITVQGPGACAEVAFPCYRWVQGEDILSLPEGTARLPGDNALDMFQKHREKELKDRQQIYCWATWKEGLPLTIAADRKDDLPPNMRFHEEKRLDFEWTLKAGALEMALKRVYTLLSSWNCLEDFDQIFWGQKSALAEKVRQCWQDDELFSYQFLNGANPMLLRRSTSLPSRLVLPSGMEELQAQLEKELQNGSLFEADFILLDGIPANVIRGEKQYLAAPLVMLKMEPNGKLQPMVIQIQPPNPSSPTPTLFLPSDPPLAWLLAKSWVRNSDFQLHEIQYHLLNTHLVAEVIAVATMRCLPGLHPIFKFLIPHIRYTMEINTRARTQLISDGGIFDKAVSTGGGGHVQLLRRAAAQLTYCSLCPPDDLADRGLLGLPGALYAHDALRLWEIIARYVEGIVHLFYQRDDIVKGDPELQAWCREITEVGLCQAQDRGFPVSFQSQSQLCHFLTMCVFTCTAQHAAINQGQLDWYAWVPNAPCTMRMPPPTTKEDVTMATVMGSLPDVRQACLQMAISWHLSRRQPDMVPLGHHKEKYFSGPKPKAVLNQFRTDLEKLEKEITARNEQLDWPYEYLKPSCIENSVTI
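Hydroperoxide product was detected by ferrous iron/xylenol orange as the 573 to 405 nm absorbance ratio. Arachidonic acid at 40 uM (final) was turned over for 30 min at room temperature by 150 nM human 12hLO, pH 7.0 Hepes buffer, after 15 min compound preincubation.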
VP16 counter: inhibits Gal4-VP16 luciferase reporter, ROR gamma counter-screen. Drosophila S2 Gal4-VP16 UAS-luciferase, luminescence, 20 h. Potency, µM (titrated, usually from 53.6 µM), for the others: at the top dose activity, negative = inhibition, usual class: inhibitors. hit rate 3.5% among 310,000. AID 2546;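 further: Gal4-VP16 expression switched on by copper sulfate through the metallothionein promoter; nearly all actives have a fitted effect of over 50% in size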
ELG1 repair inh: ELG1-dependent DNA repair inhibition. HEK293T ELG1-luciferase reporter, luminescence, 16 h; DNA damage induced by 5-fluorouridine. Potency, µM (top dose mostly 46.1 µM), for inactives: at the highest dose activity change, negative = inhibition, most hits filed as inhibitors. hit rate 2.3% among 330,000. AID 504467; further: nearly all actives have a fitted effect of over 55% in size
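Reporter activity after DNA damage by 5-fluorouridine is monitored. Compound-treated cells incubate 16 hr at 37 °C, then ONE-Glo is added for 30 min before luminescence reading.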
An asterisk follows results filed as active; i = inactive; ? = inconclusive; / = no result shown; [ ] = another dose, or the depositor's remark. Hits are enriched below; roughly 15% of the tested compounds scored in any of these assays. The call rests on the fitted dose curve; in most records, active means well fitted curve in the direction sought with a large enough effect; inconclusive means small, poorly fitted or top-dose-only effect, or another doubt; inactive means no such curve, though single readings can be large; an effect the other way counts as inactive or inconclusive. On the % scale 0 is the no-effect control and ±100 the full control effect; potency means the concentration at half of the fitted maximal effect.

SMILES	DT40 TDP1 CPT	RORgamma inh	TDP1 cell noCPT	12-LOX inh	VP16 counter	ELG1 repair inh
CC1=C(C(=O)Nc2cccc(C(F)(F)F)c2)C(c2ccc(Cl)cc2)n2ncnc2N1 (configuration not stated)	/	/	/	-7.1%	/	/
O=C(Nc1ccccc1C(=O)OCC(=O)c1c[nH]c2ccccc12)c1ccco1	8.2µM*	44.4%	?	-9.8%	-2.5%	?
Cc1cccc(OCCc2noc(C3CCCCN3S(=O)(=O)c3cn(C)cn3)n2)c1 (configuration not stated)	/	/	/	40.1%	/	/
CSc1cccc(NC(=O)CNC(=O)c2ccc3c(c2)OCO3)c1	-22.9%	/	-7.3%	3.7%	/	14.2%
CCCNC(=O)C1(C)CCCN(Cc2cc3ccccc3o2)C1 (configuration not stated)	16.4µM*	/	23.1µM*	6.0%	/	/
CCCNC(=O)c1cccc(S(=O)(=O)N2CC3(C)CC2CC(C)(C)C3)c1 (configuration not stated)	?	/	?	-9.3%	/	-0.1%
NC(=O)COc1ccc(C(=O)/C=C2/C(=O)Nc3ccccc32)cc1	7.31µM*	7.94µM*	2.91µM*	-6.8%	?	-2.9%
Cc1cc(C)c(NC(=O)CS(=O)CC(=O)Nc2ccc(N3CCOCC3)cc2)c(C)c1 (configuration not stated)	1.7%	9.3%	-13.3%	-3.8%	18.3%	16.2%
Cc1ccc(CNC(=O)CCCCCn2c(=O)[nH]c3ccccc3c2=O)cc1	0.651µM*	/	0.82µM*	-29.3%	/	/
CCc1cccc(NC(=O)N2CCCC(c3noc(COc4ccccc4F)n3)C2)c1 (configuration not stated)	/	/	/	23.3%	/	/
O=c1cc(-c2ccccc2)sc2nnc(-c3ccc(Cl)cc3)n12	/	/	/	32.0%	/	/
CCc1cc(C(=O)NC(C)CCc2ccccc2)sc1C (configuration not stated)	/	/	/	-23.6%	/	/
O=Nc1ccc(NOC(=O)c2ccccc2Br)cc1	-3.0%	?	?	?	?	29.0%
COc1cc2c(NC3CCN(C)CC3)nc(N3CCCN(C)CC3)nc2cc1OCCCCCCN(C)C	15.8µM*	/	?	/	/	/
Cc1ccc(NC(=O)c2oc3ccc(S(=O)(=O)N(C)C4CCCCC4)cc3c2C)c(C)c1	?	/	14.6µM*	-11.6%	/	/
Cc1ccc(CNC(=S)Nc2cccc(Cl)c2Cl)cc1	/	/	/	11.4%	/	/
CCC1CC2(C)NC(=O)c3c(sc4c3CC(C)(C)OC4)N2C1=O (configuration not stated)	?	12.2%	20.6µM*	?	-2.7%	?
CCOc1ccc(-n2c(SCC(=O)NCc3ccco3)nnc2-c2c[nH]c3ccccc23)cc1	?	40.0%	13µM*	7.7%	-8.2%	?
O=C(c1csnn1)N1CCC2(CC1)CN(c1ccccc1)C2	16.4µM*	-2.9%	?	-0.7%[57.4 µM]	13.1%	/
Oc1ccc2ccccc2c1C=NCc1cn2ccsc2n1	-18.8%	?	-12.9%	4.0%	12.6µM*	1.9%
COc1ccc(-n2cc(C(=O)NCCc3cc(OC)ccc3OC)c3ccccc3c2=O)cc1	16.4µM*	/	20.6µM*	-14.1%	/	/
Cc1cc(C)nc(Sc2nc(Cl)nc(N(c3ccccc3)c3ccccc3)n2)n1	?	11.2µM*	?	0.0%	?	?
Cc1nc(NN)c2c3c(sc2n1)COC(C)(C)C3	-4.0%	12.6µM*	-19.9%	?	-20.5%	-4.5%
CCCOc1ccc(OCCNC2CCCC2)cc1	-20.6%	-6.2%	16.4µM*	?	-5.0%	17.5%
C[C@H](NC(=O)c1nc[nH]c1C(=O)N1CCN(C(=O)OC(C)(C)C)CC1)C(=O)OCc1ccccc1	?	?	?	5.3%	-3.3%	-5.4%
SMILES	DT40 TDP1 CPT	RORgamma inh	TDP1 cell noCPT	12-LOX inh	VP16 counter	ELG1 repair inh
CCOC(=O)C1(Cc2cccc(OC)c2)CCN(Cc2ccc(OC)c(OC)c2)CC1	?	42.6%	20.6µM*	-5.6%	0.7%	?
COc1ccccc1N1CCN(S(=O)(=O)c2ccc(-c3cnc(C4CC4)o3)cc2)CC1	?	?	20.6µM*	8.5%	-13.4%	-7.4%
CCOc1cc(C2C(C(=O)c3ccc(C)o3)=C(O)C(=O)N2CCc2ccccc2)ccc1O (configuration not stated)	-13.2%	13.1%	-2.3%	8.91µM*	-6.6%	-1.8%
CCc1ccc(CNC(=O)Nc2ccc(N3CCOCC3)nc2)s1	/	/	/	-16.2%	/	/
CC(=O)c1cccc(NC(=O)c2nc(-c3ccccc3)n(-c3ccccc3)n2)c1	20.6µM*	/	10.3µM*	-22.7%	/	/
CC1CC(C)CN(S(=O)(=O)c2ccc(NC(=O)c3ccc(=O)[nH]c3)cc2)C1 (configuration not stated)	3.26µM*	/	2.91µM*	8.8%	/	-6.6%
Cc1cc(NS(=O)(=O)c2ccc(NC(=S)NCc3ccccc3)cc2)no1	-6.6%	28.9%	-5.4%	44.7µM*	1.7%	17.2%
CC(C)(C)c1ccc(-c2nc(C#N)c(NCC3CCCO3)o2)cc1 (configuration not stated)	/	/	/	-4.7%	/	/
O=C(C1=C(c2ccccc2)S(=O)(=O)CCO1)N(Cc1ccccc1F)c1ccccn1	/	/	/	-22.8%	/	/
CC(C)CCn1cnc2c1c(O)nc(=O)n2Cc1ccccc1	/	/	/	0.3%	/	/
COc1ccc(C(=O)/C(=C\c2cccc(Cl)c2)c2nc3ccccc3o2)cc1	/	/	/	-1.2%	/	/
COc1cc2nc(N3CCN(C(=O)[C@H]4CCCO4)CC3)nc(N)c2cc1OC	35.5%	-4.5%	0.4%	?	-4.7%	/
COCC(=O)NC[C@H]1COCc2nc3cc(S(C)(=O)=O)ccc3n21	/	/	/	22.6%[176 µM]	/	/
O=C1NC[C@@H](Cc2cccc3ccccc23)N(CCCCC2CCCCC2)C1=O	-21.9%	/	-24.4%	-0.3%	/	-4.6%
CCn1c(SCC(=O)Nc2oc(-c3ccccc3)c(-c3ccccc3)c2C#N)nnc1-c1ccco1	?	24.9%	-29.5%	0.0%	-19.4%	-0.7%
COC(=O)c1nn(-c2ccccc2)c(Cl)c1/C=N/OCc1ccc(Cl)cc1Cl	16.4µM*	-0.8%	29.1µM*	i	-9.3%	-7.2%
CCCCNc1nnc(SCC(=O)c2c(N)n(CCC)c(=O)[nH]c2=O)s1	-16.6%	/	-16.5%	325.5%	/	-7.0%
CC(=O)N/C(=C\c1ccccc1)C(=O)OCC(=O)c1c(N)n(CC(C)C)c(=O)n(C)c1=O	-5.6%	/	-20.2%	-27.8%	/	?
Cn1c(CC(=O)Nc2ccccc2)nnc1SCC(=O)c1ccc(C#N)cc1	/	/	/	-22.6%	/	/
CCC1CCc2sc(C(=O)NC3CCCC3)cc2C1 (configuration not stated)	/	/	/	-2.8%	/	/
CCN(CC)S(=O)(=O)c1cccc(C(=O)N/N=C/c2ccc(O)c(O)c2O)c1	14.6µM*	-31.8%	16.4µM*	?	-7.4%	-14.1%
